This note sets out measurements from PubChem BioAssay (EPA / NIEHS).

Records with an inconclusive call do not appear. Calls of active or inactive are those of the source. Rule for the calls: active = hit-call score of the fitted dose curve at least 0.9, where 1 is the maximum; inconclusive = response in the unintended direction; inactive = score below 0.9.

The experiment is described as follows: CCTE_Harrill_HTTr_CellCount_MCF7: CCTE's Cell Proliferation Assessment for the High-Throughput Transcriptomics (HTTr) Platform, Harrill Lab (AID 2284012).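 Note: cells exposed to compound for six hours; intended direction is loss of nuclei count meaning fewer cells.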 The text has this: This is a cell-based assay that evaluates cell viability and cell growth using high content imaging to count the number of Hoechst-labeled nuclei that are present in an assay well in 384-well format.This is a cell-based assay that evaluates cell viability and cell growth in MCF-7 cells. This was part of a full screening experiment. High content imaging is used to count the number of Hoechst-labeled nuclei that are present in an assay well in 384-well format.The assay component endpoint CCTE_Harrill_HTTr_CellCount_MCF7 was analyzed with bidirectional fitting relation to DMSO as the negative control and baseline of activity. Using a type of viability reporter, loss-of-signal activity can be used to understand changes in cell count. To generalize the intended target to other relatable targets, this assay endpoint is annotated to cell cycle, where the subfamily is cell count.
Chemicals were tested in MCF7 cells in an eight point dilution series with a six hour exposure duration.
Take `CCOP(=S)(OCC)Oc1nc(Cl)n(C(C)C)n1`: the molecule was called inactive. The value for `CCCCC(O)(Cn1cncn1)c1ccc(Cl)cc1Cl` (centres undefined) was “inactive”. The value for `COC(=O)c1c(C(F)F)nc(C(F)(F)F)c(C2=NCCS2)c1CC(C)C` was “inactive”; that for `CCOc1nc(C(Cl)(Cl)Cl)ns1` was “inactive”.

Turning to `CS(=O)(=O)c1cc(C(F)(F)F)ccc1C(=O)c1cnoc1C1CC1`, the call was inactive. As to `CC(C)Oc1cccc(NC(=O)c2ccccc2C(F)(F)F)c1`, the result was inactive. The value for `Cc1c(COC(=O)[C@@H]2[C@H](/C=C(\Cl)C(F)(F)F)C2(C)C)cccc1-c1ccccc1` was “inactive”; that for `CO/N=C(/C1=NOCCO1)c1ccccc1Oc1ncnc(Oc2ccccc2Cl)c1F` was “inactive”; that for `COC(=O)NC(=S)Nc1ccccc1NC(=S)NC(=O)OC` was “inactive”. Then `O=C1C2CC=CCC2C(=O)N1SC(Cl)(Cl)Cl` (centres undefined), with “inactive”; and `COP(=S)(OC)Oc1ccc([N+](=O)[O-])c(C)c1`, with “inactive”; and `CCCCC(C#N)(Cn1cncn1)c1ccc(Cl)cc1` (centres undefined), with “inactive”. In the case of `CCN(CC)c1nc(C)cc(OP(=S)(OC)OC)n1`, the molecule was called inactive.

Regarding `CC(C)(C)C(=O)C(Oc1ccc(Cl)cc1)n1cncn1` (centres undefined), the result was inactive.

Take `CCNC(=O)NC(=O)C(C#N)=NOC`: the result was inactive. Then `Cn1c(-c2ccccc2)cc(-c2ccccc2)[n+]1C`, with “inactive”; and `CC1(C)C(C(=O)OC(C#N)c2cccc(Oc3ccccc3)c2)C1(C)C` (centres undefined), with “inactive”. Then `CS(=O)(=O)c1ccc(C(=O)C2C(=O)CCCC2=O)c([N+](=O)[O-])c1`, with “inactive”; and `COC(=O)NS(=O)(=O)c1ccc(N)cc1`, with “inactive”; and `Cc1ccc(N=CN(C)C=Nc2ccc(C)cc2C)c(C)c1`, with “inactive”. The value for `CN/C(=N\[N+](=O)[O-])NCc1cnc(Cl)s1` was “inactive”; that for `CC(C)N1C(=O)N(c2ccccc2)CSC1=NC(C)(C)C` was “inactive”. Regarding `CCOP(=O)(OCC)Oc1nc(Cl)c(Cl)cc1Cl`, the molecule was called inactive.

`Clc1nc(Cl)nc(Nc2ccccc2Cl)n1`: the molecule was classed as inactive. The value for `Clc1cccc(C(Cl)(Cl)Cl)n1` was “inactive”; that for `CC1(C)C(C=C(Cl)Cl)C1C(=O)OC(C#N)c1cccc(Oc2ccccc2)c1` (centres undefined) was “inactive”. In the case of `Nc1c(Cl)c(Cl)nc(C(=O)O)c1Cl`, the outcome was inactive. The value for `Nc1c(Cl)c(F)nc(OCC(=O)O)c1Cl` was “inactive”; that for `CCCN(CC)CC1COC2(CCC(C(C)(C)C)CC2)O1` (centres undefined) was “inactive”; that for `OC(c1ccc(Cl)cc1)(c1ccc(Cl)cc1)C(Cl)(Cl)Cl` was “inactive”. Then `CCNP(=S)(OC)O/C(C)=C/C(=O)OC(C)C` (centres undefined), with “inactive”; and `O=C(Nc1ccccc1-c1ccc(Cl)cc1)c1cccnc1Cl`, with “inactive”.

As to `COP(=S)(OC)SCn1nnc2ccccc2c1=O`, the result was inactive.

Take `COC(=O)N(C(=O)N1CO[C@@]2(C(=O)OC)Cc3cc(Cl)ccc3C2=N1)c1ccc(OC(F)(F)F)cc1`: the molecule was classed as inactive. Consider `CCCCOCN(C(=O)CCl)c1c(CC)cccc1CC`, for which the result was inactive.

In the case of `C=CCOC(=O)C(C)(C)OC(=O)c1cc(-n2c(=O)cc(C(F)(F)F)n(C)c2=O)ccc1Cl`, the result was inactive. Take `CCC(C)n1c(=O)[nH]c(C)c(Br)c1=O` (centres undefined): the result was inactive. Then `Cc1cnc(C2=NC(C)(C(C)C)C(=O)N2)c(C(=O)O)c1` (centres undefined), with “inactive”; and `CC(C)N1C(=O)c2ccccc2NS1(=O)=O`, with “inactive”.
